Hits are enriched below; roughly 3.4% of the tested compounds scored in any of these assays.
RE007 growth inh: less growth of the S. pombe RE007 Vpr strain; Potency, µM (titrated, usually from 92.2 µM), without a hit: at the top dose activity change, negative = less growth, actives largely listed as inhibitors; S. pombe RE007 Vpr strain, BacTiter-Glo ATP luminescence, 24 h; 360,000 tested, 0.21% active; active = well fitted falling curve with a large enough effect; inconclusive = small, poorly fitted or top-dose-only effect; inactive = no such curve, though single readings can be large or run the other way; note: nearly all actives have a fitted effect of over 50% in size
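Fission yeast RE007 carrying one integrated HIV-1 vpr copy, seeded at OD 0.01 in PMG+AL medium with 23 nL pinned compound. Grown 24 h at 30 degrees; viability read by BacTiter-Glo luminescence after 5 min.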
FBPA Giardia inh: inhibitors of Giardia lamblia fructose-1,6-bisphosphate aldolase; AID 2451; purified Giardia FBPA; Potency, µM (titrated, usually from 59.6 µM), inactives show at the highest dose activity, negative = inhibition, hits mostly inhibitors; 290,000 tested, 0.71% active; note: nearly all actives have a fitted effect of over 55% in size
Target sequence (A8B2U2 whole entry, looked up): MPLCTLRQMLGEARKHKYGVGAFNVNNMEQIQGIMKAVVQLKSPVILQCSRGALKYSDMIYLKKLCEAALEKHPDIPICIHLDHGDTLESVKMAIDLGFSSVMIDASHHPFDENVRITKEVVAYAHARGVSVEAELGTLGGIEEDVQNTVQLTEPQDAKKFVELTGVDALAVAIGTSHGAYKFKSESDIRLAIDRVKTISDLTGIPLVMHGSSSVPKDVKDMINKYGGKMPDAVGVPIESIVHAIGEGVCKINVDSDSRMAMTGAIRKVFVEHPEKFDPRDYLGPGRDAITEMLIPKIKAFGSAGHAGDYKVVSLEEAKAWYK
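40 nM FBPA preincubated 10 min at RT with compound (up to 57.5 uM final), then substrate plus GAPDH/TPI/NAD/arsenate coupling and diaphorase/resazurin added. Fluorescence read after 20 min at RT, 525/598 nm.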
Sm TGR block: S. mansoni TGR enzyme inhibition. Q962Y6. purified TGR, DTNB reduction, TNB absorbance 405 nm. Potency, µM (highest dose often 114 µM), without a hit: at the top dose activity change, negative = inhibition, most hits filed as inhibitors. 360,000 tested, 3% active. AID 485364; note: nearly all actives have a fitted effect of over 60% in size
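TGR 20 nM + NADPH 100 uM (dispensed conc.), cpd preinc 15 min RT; start with NADPH (500 uM addition) then DTNB (15 mM addition). Kinetic TNB absorbance, 405 nm filter. Four-parameter Hill fit across titration.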
AmpC inh no detg: AmpC beta-lactamase inhibition without detergent | AmpC nitrocefin hydrolysis, absorbance 480 nm, 0.0001% Triton | 330,000 tested, 0.52% active | AID 485341 | P00811 | Potency, µM (top dose mostly 57.1 µM), for the others: top-dose activity change, negative = inhibition, usual class: inhibitors;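 note: plate controls were no compound for no effect and no enzyme for full effect; nearly all actives have a fitted effect of over 20% in size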
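AmpC (5.3 nM in the dispensed reagent) in 20 mM phosphate pH 7.0 with 0.01% (detergent screen) or 0.0001% Triton X-100 was preincubated with compounds for 15 min at room temperature. Nitrocefin was then added from an 800 uM solution, and hydrolysis was followed at 480 nm.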
AmpC inh detg: AmpC beta-lactamase inhibition with detergent present; AID 485294; AmpC hydrolysis of nitrocefin, absorbance 480 nm, 0.01% Triton; Potency, µM (top dose mostly 114 µM), for the others: at the highest dose activity change, negative = inhibition, most hits filed as inhibitors; 370,000 tested, 0.041% active;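 note: 0% = no-compound wells and -100% = no-enzyme wells; nearly all actives have a fitted effect of over 25% in size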
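AmpC (5.3 nM in the dispensed reagent) in 20 mM phosphate pH 7.0 with 0.01% (detergent screen) or 0.0001% Triton X-100 was preincubated with compounds for 15 min at room temperature. Nitrocefin was then added from an 800 uM solution, and hydrolysis was followed at 480 nm.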
* marks the source's active call; other numbers are inactive results; ? = inconclusive; . = no result shown; ! = not confirmed by another sample; [ ] = another dose, or the depositor's remark. Unless noted, calls come from the whole dose curve; as a rule, active = well fitted curve in the direction sought with a large enough effect; inconclusive = small, poorly fitted or top-dose-only effect, or another doubt; inactive = no such curve, though single readings can be large; an effect the other way counts as inactive or inconclusive. Unless noted, % is set by controls: 0 for no effect and ±100 for the full control effect; potency is the fitted concentration of half-maximal effect.

SMILES	RE007 growth inh	FBPA Giardia inh	Sm TGR block	AmpC inh no detg	AmpC inh detg
COc1cc(C2OC(=O)c3c2ccc(OC)c3OC)ccc1O (centres undefined)	.	.	28µM*	1%	-13%
N#CC(C#N)=Cc1ccc(NC(=O)c2ccc(Br)cc2)cc1	-21%	-24%	2.5µM*	-44%	-9%
Cc1cccc(C2NC(=O)c3ccccc3N2)c1 (centres undefined)	-6%	.	.	.	.
COC(=O)COc1ccc(S(=O)(=O)NCCC2=CCCCC2)cc1	-19%	-1%	-24%	0.14µM*	3%
Cc1ccc(C)c(N2CCN(C(=O)Cn3cccc3)CC2)c1	-21%	14%	40µM*	0%	?
CCOC(=O)[C@@H]1[C@H]2COc3ccccc3[C@@H]2N2C(=O)N(c3ccc(Cl)cc3)C(=O)[C@]12C	-16%	-2%	1%	6%	-6%
CCCc1cc(N2CCN(c3ccccc3)CC2)n2cnnc2n1	.	.	5%	.	4%
O=C(Cn1c(=O)oc2cc(S(=O)(=O)N3CCCC3)ccc21)NC1CCCc2ccccc21 (centres undefined)	-11%	4%	-1%	10µM*	?
CCOC(=O)COc1ccccc1/C=C\[N+](=O)[O-]	32µM*	-10%	11µM*	-9%	?
O=C(COC(=O)Cc1cccc(F)c1)NCCc1ccccc1	13%	.	-4%	-16%	-13%
O=C(Nc1cccc(C(F)(F)F)c1)c1ccc2nc(-c3ccco3)c(-c3ccco3)nc2c1	-2%	?	3.5µM*	-53%	-7%
Cc1cccc(C(=O)N2CCCC(N3CCN(c4cccc(Cl)c4)CC3)C2)n1 (centres undefined)	-25%	.	-2%	82%	2%
COc1ccc(-c2ccc(C#N)c(SCC(=O)NC3CC3)n2)cc1OC	6%	1%	8%	-27%	-7%
CCCCOc1ccc(N2C(=O)CC(NCCc3ccc(S(N)(=O)=O)cc3)C2=O)cc1 (centres undefined)	63µM*	-7%	-31%	-9%	1%
Cc1ccc(C(=O)N2CCC3CC2c2cc(-c4ccc5c(c4)OCO5)ccc23)cc1 (centres undefined)	5%	.	.	.	.
Cc1ccc(OCc2nc(C#N)c(NCc3ccco3)o2)cc1	-8%	-5%	?	-44%	-13%
COc1ccc(C(=O)N/C(=C/c2cccs2)C(=O)NN)cc1OC	12%	3%	4%	42%	3%
CC(=O)NCCNc1nc2cc(-c3ccccc3C)sc2c(=O)n1C	32%	.	.	.	.
C=CCn1c(SCC(=O)Nc2cc(C)cc(C)c2)nnc1-c1cnccn1	-9%	-4%	-1%	52%	-6%
Cc1cc(C)nc(/N=C2\NC(=O)CC(C(=O)O)N2c2ccc(Cl)cc2)n1 (centres undefined)	4%	-14%	2%	8.9µM*	?
O=c1cc(CO)occ1OCc1cccc(C(F)(F)F)c1	-21%[3.69 µM]	4%	1%	-1%	-3%
CCOC(=O)N1CCc2c(sc(NCc3sccc3C)c2C(=O)Nc2ccc(OC)cc2OC)C1	.	.	?	.	11%
COc1ccc(C/C(C)=N/NS(=O)(=O)c2ccc(Br)cc2)cc1	-4%	10%	22µM*	-45%	3%
Cc1ccc(-c2ccc(CCC(=O)O)n2-c2cccc(C(=O)O)c2)cc1	5%	-3%	13µM*	-13%	-7%
Cc1ccc2c(c1)CCCN2C(=O)c1cc(C)c(C)s1	8%	.	-10%	-11%	-3%
SMILES	RE007 growth inh	FBPA Giardia inh	Sm TGR block	AmpC inh no detg	AmpC inh detg
CCN1/C(=C/c2ccc3ccccc3[n+]2CC)C=Cc2ccccc21	22µM*	-15%	?	6%	-3%
Nc1ccc(N2CCOCC2)c2nonc12	-15%	2.8µM*	?	-15%	-2%
O=C(N/N=C/c1ccc(N2CCOCC2)s1)c1ccc(O)cc1	3%	.	.	.	.
O=C1NC(=Nc2ccc(O)cc2)S/C1=C/c1ccco1	-9%	-4%	25µM*	10µM*	0%
O=S(=O)(c1ccc(NC(=S)NC2CC2)cc1)N1CCOCC1	3%	5%	16µM*	-31%	8%
O=C(NCC1CCCO1)c1cc2nc(-c3ccco3)cc(C(F)(F)Cl)n2n1 (centres undefined)	13%	-15%	45µM*	-20%	?
